PubChem BioAssay (NCI)
The panel holds about 83,000 compounds, 20% with a hit somewhere; the sample as a whole holds those more often.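 Interpretation: 100, growth as untreated; towards 0, rising growth inhibition; 0, no net growth; 0 to -100, cell death. Compounds scoring below 10 were considered active.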 Active and inactive are the calls of the source.

Each molecule was assayed on HCC-2998 colon (assay: NCI-60 one-dose screen, 48 h (100 = growth as untreated, 0 = no growth, -100 = all killed)). Conditions: 10 µM unless noted.

Structure (SMILES) | growth
CC(C)(C)c1cc(NC(=O)Nc2ccc(-c3cn4c5c(sc4n3)CCc3c[nH]cc3-5)cc2)no1 | 24% (inactive)
NS(=O)(=O)c1ccc(Nc2nc(Nc3ccccc3)nc(N3N=C(c4ccc(Cl)cc4)CC3c3ccc(Cl)cc3)n2)cc1 (stereo not given) | 13.1% (inactive)
COc1ccc2sc(NC(=O)CCCCCCNC(=O)C(O)(O)C(F)(F)F)nc2c1 | -45.9% (active)
N#C/C(=C\c1ccc(-c2ccc(Cl)cc2)o1)C(=O)Nc1ncc(Cc2ccc(Br)cc2)s1 | 62.4% (inactive)
C#CCN(C)CCCOc1ccc(NCc2ccc(C(=O)NO)cc2)cc1Cl | 32.7% (inactive)
COc1ccc(C(=O)c2c(N)c(C#N)cn2-c2ccc(Cl)cc2Cl)cc1 | 103% (inactive)
C/C(=N\NC(=O)/C=C/CC(=O)O)c1nnn(-c2ccc([N+](=O)[O-])cc2)c1C | 105% (inactive)
O=C(/C=C/c1ccc(F)cc1)Nc1cccc2cccnc12 | 88% (inactive)
COc1ccccc1N1CCN(C2=C(Cl)C(=O)c3ncccc3C2=O)CC1 | 108% (inactive)
NS(=O)(=O)c1cccc(Nc2nc(SCC(=O)c3ccc(Cl)cc3)nc3c2CCC3)c1 | 107% (inactive)
CN(C)c1cccc2c(S(=O)(=O)Nc3cccc(-c4csc(NC(=O)CCCCCN5CCN(CCO)CC5)n4)c3)cccc12 | 90.3% (inactive)
O=c1nc(Nc2ccc([N+](=O)[O-])cc2O)sc2ccccc12 | 62.4% (inactive)
NC1C2CCC1CN(c1cnc(C(=O)Nc3cc(F)cc4cccnc34)cn1)C2 (stereo not given) | 79.3% (inactive)
COc1ccc(C2CC(c3cccc(OCCCCOc4cccc(C5=NOC(c6ccc(OC)cc6)C5)c4)c3)=NO2)cc1 (stereo not given) | 101% (inactive)
CCc1cc2c(cc1Cl)nc1c(=O)[nH]c(=O)nc-1n2CCOCC(C)(C)C | 84.1% (inactive)
Clc1ccc2[nH]cc(-c3nn4cc(-c5ccncc5)nc4s3)c2c1 | 85.3% (inactive)
CN1CCN(c2ccc(Nc3nc(NCCNS(=O)(=O)c4ccc5ccccc5c4)c4sccc4n3)cc2)CC1 | 72.3% (inactive)
CC(C)[C@H]1c2[nH]c3ccccc3c2C[C@H]2C(=O)N(CCCCCCC(=O)NO)CC(=O)N12 | 102% (inactive)
O=C(Nc1ccccc1)Nc1nc2ccc([N+](=O)[O-])cc2[nH]1 | 60.4% (inactive)
N#Cc1c(-c2cccs2)cc(-c2cnccn2)nc1SCC(=O)N/N=C/c1ccncc1 | 109% (inactive)

Structure (SMILES) | growth
O=C(/C=C/c1ccccc1)c1cccc(O)c1 | 111% (inactive)
O=C1[C@@H]2Cc3c([nH]c4ccccc34)[C@H](c3ccc(Br)cc3)N2C(=O)CN1C1CCN(Cc2c(Cl)cccc2Cl)CC1 | 101% (inactive)
COc1cccc2c1C=CC1(O2)Oc2cccc(OC)c2C=C1C (stereo not given) | 15.8% (inactive)
CCN(CC)c1ccc(/C=N/NC(=O)c2ccc(NS(C)(=O)=O)cc2)cc1 | 45.7% (inactive)
N#Cc1nc(-c2ccc(Cl)cc2)oc1N1CCC(S(=O)(=O)N2CCOCC2)CC1 | 102% (inactive)
O=C(CCCCCC/C=C\c1csc(Br)n1)NO | 98.5% (inactive)
COc1ccc(OC)c(NC(=O)CCCCCCNC(=O)C(O)(O)C(F)(F)F)c1 | 51.5% (inactive)
NCCNC(=O)c1cccc(COc2ccccc2NC(=O)c2cc(Br)c(Br)[nH]2)c1 | 99.8% (inactive)
C#CCOc1ccccc1C(OC(=O)c1ccccc1)C(=O)NC(C)(C)C(C)(C)C (stereo not given) | 96.1% (inactive)
O=C(CSc1nc2ccccc2c(=O)n1CCc1ccccc1)Nc1ccc(S(=O)(=O)Nc2ccc(Cl)nn2)cc1 | 102% (inactive)
O=C1CSC(c2cn(-c3ccccc3)nc2-c2ccc(Cl)cc2)N1c1ccccc1 (stereo not given) | 111% (inactive)
COc1ccc2c(c1)c(-c1nn3cc(-c4ccncc4)nc3s1)cn2C | 87.2% (inactive)
O=C(/C=C/c1cc(Cl)ccc1Cl)Nc1ncc(Cc2ccc(Cl)cc2)s1 | 13.3% (inactive)
CC1=C(C)C(=O)C(Nc2cccc(C)c2)=C(Br)C1=O | 111% (inactive)
COc1ccc(Cn2cc(C#N)c(N)c2C(C)=O)cc1 | 107% (inactive)
Cn1ncc2ncc(-c3ccc4ncc(C#N)c(N5CCc6cc(F)c(Cl)cc65)c4c3)cc21 | 46.4% (inactive)
Cc1ccc2c(n1)C(=O)C(Cl)=C(Nc1ccc(C(F)(F)F)cc1)C2=O | 97.9% (inactive)
CSc1ccc(/C(=N/N=C(N)N)c2ccc(F)cc2)cc1 | -14.1% (active)
CC(=O)OC[C@@]12Oc3c(cccc3-c3ccc(O)c4c3O[C@]3(COC(C)=O)C(=C4O)C(=O)C[C@H](C)[C@@H]3OC(C)=O)C(O)=C1C(=O)C[C@H](C)[C@@H]2OC(C)=O | 23.7% (inactive)
CCCCOc1ccc(S(=O)(=O)N2CCN(c3nc(C)cc(N4CCOCC4)n3)CC2)cc1 | 33% (inactive)

The molecules below were run on KM12 colon in the same assay as above. Conditions: 10 µM unless noted.

Structure (SMILES) | growth
CC(C)(C)c1cc(NC(=O)Nc2ccc(-c3cn4c5c(sc4n3)CCc3c[nH]cc3-5)cc2)no1 | 6.68% (active)
NS(=O)(=O)c1ccc(Nc2nc(Nc3ccccc3)nc(N3N=C(c4ccc(Cl)cc4)CC3c3ccc(Cl)cc3)n2)cc1 (stereo not given) | 5.08% (active)
COc1ccc2sc(NC(=O)CCCCCCNC(=O)C(O)(O)C(F)(F)F)nc2c1 | -15.1% (active)
N#C/C(=C\c1ccc(-c2ccc(Cl)cc2)o1)C(=O)Nc1ncc(Cc2ccc(Br)cc2)s1 | 9.51% (active)
C#CCN(C)CCCOc1ccc(NCc2ccc(C(=O)NO)cc2)cc1Cl | 24.2% (inactive)
COc1ccc(C(=O)c2c(N)c(C#N)cn2-c2ccc(Cl)cc2Cl)cc1 | 102% (inactive)
C/C(=N\NC(=O)/C=C/CC(=O)O)c1nnn(-c2ccc([N+](=O)[O-])cc2)c1C | 97.2% (inactive)
O=C(/C=C/c1ccc(F)cc1)Nc1cccc2cccnc12 | 95% (inactive)
COc1ccccc1N1CCN(C2=C(Cl)C(=O)c3ncccc3C2=O)CC1 | 90.7% (inactive)
NS(=O)(=O)c1cccc(Nc2nc(SCC(=O)c3ccc(Cl)cc3)nc3c2CCC3)c1 | 105% (inactive)
CN(C)c1cccc2c(S(=O)(=O)Nc3cccc(-c4csc(NC(=O)CCCCCN5CCN(CCO)CC5)n4)c3)cccc12 | 88.6% (inactive)
O=c1nc(Nc2ccc([N+](=O)[O-])cc2O)sc2ccccc12 | 23.9% (inactive)
NC1C2CCC1CN(c1cnc(C(=O)Nc3cc(F)cc4cccnc34)cn1)C2 (stereo not given) | 77.1% (inactive)
COc1ccc(C2CC(c3cccc(OCCCCOc4cccc(C5=NOC(c6ccc(OC)cc6)C5)c4)c3)=NO2)cc1 (stereo not given) | 76.2% (inactive)
CCc1cc2c(cc1Cl)nc1c(=O)[nH]c(=O)nc-1n2CCOCC(C)(C)C | 76.5% (inactive)
Clc1ccc2[nH]cc(-c3nn4cc(-c5ccncc5)nc4s3)c2c1 | 47.7% (inactive)
CN1CCN(c2ccc(Nc3nc(NCCNS(=O)(=O)c4ccc5ccccc5c4)c4sccc4n3)cc2)CC1 | 86.7% (inactive)
CC(C)[C@H]1c2[nH]c3ccccc3c2C[C@H]2C(=O)N(CCCCCCC(=O)NO)CC(=O)N12 | 88.8% (inactive)
O=C(Nc1ccccc1)Nc1nc2ccc([N+](=O)[O-])cc2[nH]1 | 45.2% (inactive)
N#Cc1c(-c2cccs2)cc(-c2cnccn2)nc1SCC(=O)N/N=C/c1ccncc1 | 100% (inactive)

Structure (SMILES) | growth
O=C(/C=C/c1ccccc1)c1cccc(O)c1 | 88.8% (inactive)
O=C1[C@@H]2Cc3c([nH]c4ccccc34)[C@H](c3ccc(Br)cc3)N2C(=O)CN1C1CCN(Cc2c(Cl)cccc2Cl)CC1 | 99.1% (inactive)
COc1cccc2c1C=CC1(O2)Oc2cccc(OC)c2C=C1C (stereo not given) | 20.5% (inactive)
CCN(CC)c1ccc(/C=N/NC(=O)c2ccc(NS(C)(=O)=O)cc2)cc1 | 18.1% (inactive)
N#Cc1nc(-c2ccc(Cl)cc2)oc1N1CCC(S(=O)(=O)N2CCOCC2)CC1 | 105% (inactive)
O=C(CCCCCC/C=C\c1csc(Br)n1)NO | 91.7% (inactive)
COc1ccc(OC)c(NC(=O)CCCCCCNC(=O)C(O)(O)C(F)(F)F)c1 | 43.5% (inactive)
NCCNC(=O)c1cccc(COc2ccccc2NC(=O)c2cc(Br)c(Br)[nH]2)c1 | 89.7% (inactive)
C#CCOc1ccccc1C(OC(=O)c1ccccc1)C(=O)NC(C)(C)C(C)(C)C (stereo not given) | 92.7% (inactive)
O=C(CSc1nc2ccccc2c(=O)n1CCc1ccccc1)Nc1ccc(S(=O)(=O)Nc2ccc(Cl)nn2)cc1 | 98.8% (inactive)
O=C1CSC(c2cn(-c3ccccc3)nc2-c2ccc(Cl)cc2)N1c1ccccc1 (stereo not given) | 102% (inactive)
COc1ccc2c(c1)c(-c1nn3cc(-c4ccncc4)nc3s1)cn2C | 83.3% (inactive)
O=C(/C=C/c1cc(Cl)ccc1Cl)Nc1ncc(Cc2ccc(Cl)cc2)s1 | 13.1% (inactive)
CC1=C(C)C(=O)C(Nc2cccc(C)c2)=C(Br)C1=O | 105% (inactive)
COc1ccc(Cn2cc(C#N)c(N)c2C(C)=O)cc1 | 98.7% (inactive)
Cn1ncc2ncc(-c3ccc4ncc(C#N)c(N5CCc6cc(F)c(Cl)cc65)c4c3)cc21 | 52.5% (inactive)
Cc1ccc2c(n1)C(=O)C(Cl)=C(Nc1ccc(C(F)(F)F)cc1)C2=O | 98.2% (inactive)
CSc1ccc(/C(=N/N=C(N)N)c2ccc(F)cc2)cc1 | 9.6% (active)
CC(=O)OC[C@@]12Oc3c(cccc3-c3ccc(O)c4c3O[C@]3(COC(C)=O)C(=C4O)C(=O)C[C@H](C)[C@@H]3OC(C)=O)C(O)=C1C(=O)C[C@H](C)[C@@H]2OC(C)=O | 8.74% (active)
CCCCOc1ccc(S(=O)(=O)N2CCN(c3nc(C)cc(N4CCOCC4)n3)CC2)cc1 | 4.03% (active)
